Measurements reported in PubChem BioAssay (Tox21).
Inconclusive results are not listed. The source made the active and inactive calls. Calls follow the shape of the dose curve; as a rule, active = well fitted cell-killing curve with a large enough effect in the repeat runs; inconclusive = weak or mixed curves, or effect the other way; inactive = no such curve, though single readings can be large or run the other way.

Assay: qHTS assay to identify small molecule antagonists of the vitamin D receptor (VDR) signaling pathway - cell viability counter screen (AID 743225); also: nearly all actives have a fitted effect of over 50% in size
Settings: VDR-bla HEK293T viability, CellTiter-Glo luminescence, 16 h; series mostly up to 61 µM; viability change, negative = cytotoxic: at the top concentration
Source text: U.S. Tox21 Program National Center for Advancing Translational Sciences [NCATS] NIH Chemical Genomics Center [NCGC] U.S. Environmental Protection Agency [EPA] National Institutes of Environmental Health Sciences [NIEHS] National Toxicology Program [NTP] U.S. Food and Drug Administration [FDA] Tox21 Assay Overview: The vitamin D receptor (VDR), a member of nuclear hormone receptor superfamily, plays a critical role in calcium homeostasis and bone metabolism. It is also involved in cell differentiation and growth, and thrombogenicity. To identify the compounds that inhibit VDR signaling, the VDR-UAS-bla HEK 293T cell line (Invitrogen, Carlsbad, CA, USA) containing a beta-lactamase reporter gene under the control of an upstream activator sequence (UAS) was used to screen the Tox21 10K compound library. The cytotoxicity of the Tox21 compound library against the VDR-bla cell line was tested in parallel by measuring the cell viability using CellTiter-Glo assay (Promega, Madison, WI) in the same wells.
Tox21 Assay Protocol Summary: VDR-bla cells were dispensed at 2,000 cells/5 uL of assay medium per well into black wall/clear-bottom 1536-well plates using a Multidrop Combi (Thermo Fisher Scientific, Waltham, MA) dispenser. After the assay plates were incubated at a 37C and 5% CO2 for 4 h, 23 nL of compounds dissolved in DMSO, positive controls or DMSO only was transferred to the assay plate by a Pintool station (Kalypsys, San Diego, CA), followed by addition of 1 uL of 1-alpha, 25-Dihydroxy Vitamin D3 (3 nM, final concentration in the wells) using a Bioraptr Flying Reagent Dispenser (FRD) workstation (Beckman Coulter, Indianapolis, IN). The plates were incubated at 37C and 5% CO2 for 16 h, and then 1 uL of LiveBLAzerTM B/G FRET substrate was added using a Bioraptr FRD. The plates were incubated at room temperature for 2 h and fluorescence intensity was measured by an Envision plate reader (PerkinElmer, Shelton, CT). For cell viability readout that measures cytotoxicity, 3 ul/well of CellTiter-Glo reagent was added into the assay plates using a Bioraptr FRD. After 30 min incubation at room temperature, the luminescence intensity in the plates was measured using a ViewLux plate reader (PerkinElmer).
% is scaled to controls: 0 for no effect and ±100 for the full control effect.

Row | Compound | viability change, negative = cytotoxic
1 | CCOC(=O)[C@H](CCc1ccccc1)N[C@H]1CS[C@H](c2cccs2)CN(CC(=O)O)C1=O | 0.806% (inactive)
2 | CN(C)CCC[C@@]1(c2ccc(F)cc2)OCc2cc(C#N)ccc21 | -19.2% (inactive)
3 | C=CCCCCCCCCOC(C)=O | -14.4% (inactive)
4 | Cc1ccccc1C#N | -9.01% (inactive)
5 | O=P(O)(O)C(O)(Cc1cccnc1)P(=O)(O)O | 2.38% (inactive)
6 | CCCCCCCCCCCCCC(=O)OCC | -0.414% (inactive)
7 | O=c1c(O)c(O)c1=O | -2.31% (inactive)
8 | NNC(=O)OCc1ccccc1 | 0.276% (inactive)
9 | COc1cc(S(N)(=O)=O)cc(C(=O)O)c1OC | 1.51% (inactive)
10 | C[Si](C)(C)O[Si](O)(O)O | 7.49% (inactive)
11 | CC(C)c1cc(C(C)C)cc(C(C)C)c1 | 7.15% (inactive)
12 | N#Cc1cc(NC(=O)C(=O)O)c(Cl)c(NC(=O)C(=O)O)c1 | 8.7% (inactive)
13 | C=COCCCCO | -26.2% (inactive)
14 | CCCCCCCCCCCCCCCCN(C)C | -0.156% [at 6.95 µM] (inactive)
15 | COc1ccc(Cl)cc1C | 26.8% [at 78.8 µM] (inactive)
16 | CCCCS | -1.14% [at 78.8 µM] (inactive)
17 | C=CC(=O)CC | 4.03% [at 78.8 µM] (inactive)
18 | C=CCN1CCc2nc(N)sc2CC1 | 2.05% (inactive)
19 | Cc1cc(N)no1 | -3.81% [at 78.8 µM] (inactive)
20 | O=C(OOC(=O)c1ccccc1)c1ccccc1 | -0.616% (inactive)

Row | Compound | viability change, negative = cytotoxic
21 | O=c1[nH]c(=O)c2cn[nH]c2[nH]1 | -10.7% (inactive)
22 | CCCC(=O)C(CC)Sc1ccoc1C (stereo not given) | -2.78% (inactive)
23 | CN(C)CCc1c[nH]c2ccc(CS(=O)(=O)N3CCCC3)cc12 | 1.23% (inactive)
24 | CCCC[O][Al]([O]CCCC)[O]CCCC | 3.32% (inactive)
25 | COC(=O)c1ccc(C(=O)O)cc1 | 4.56% (inactive)
26 | CCC(=O)OCCOc1ccccc1 | -3.86% (inactive)
27 | CC(=O)OCC(=O)[C@@]1(O)CC[C@H]2[C@@H]3CCC4=CC(=O)C=C[C@]4(C)[C@H]3[C@@H](O)C[C@@]21C | 0.467% (inactive)
28 | CNC(=O)c1c(I)c(NC(C)=O)c(I)c(C(=O)O)c1I | 3.13% (inactive)
29 | C[C@@H]1NC(=O)[C@@H](N)CNC(=O)[C@H](C2CCNC(N)=N2)NC(=O)/C(=C/NC(N)=O)NC(=O)[C@H](CNC(=O)C[C@@H](N)CCCN)NC1=O (stereo not given in full) | 3.48% [at 0.628 µM] (inactive)
30 | CCNC(=O)C(C)OC(=O)Nc1ccccc1 (stereo not given) | 4.1% (inactive)
31 | CC(C)(C)c1ccc(C(=O)CCCCl)cc1 | 4.34% (inactive)
32 | CC(=O)SCC(CC(=O)c1ccc(C)cc1)C(=O)O (stereo not given) | -5.43% (inactive)
33 | CC(C)(C)OC(=O)c1ccccc1C(=O)O | -34.6% (inactive)
34 | COCc1nnc(-c2ccc[n+]([O-])c2)n1-c1c(Cl)c(Cl)cc2[nH]c(=O)c(=O)[nH]c12 | 8.27% (inactive)
35 | COc1cc(C(=O)NC2CCCNC2)cc(OC)c1OC (stereo not given) | 0.389% (inactive)
36 | O=C(O)P(=O)(O)O | -3.76% (inactive)
37 | C/C=C/C(=O)CCCC | -3.57% (inactive)
38 | CC(=O)Oc1ccc(C(C)=O)cc1 | 0.229% [at 78.8 µM] (inactive)
39 | CCC(C)c1nccnc1OC (stereo not given) | -3.28% (inactive)
40 | C[C@@H]1CC[C@@]2(OC1)O[C@H]1C[C@H]3[C@@H]4CC[C@H]5C[C@@H](O)CC[C@]5(C)[C@H]4CC(=O)[C@]3(C)[C@H]1[C@@H]2C | -3.49% [at 6.95 µM] (inactive)
